Experimental data: PubChem BioAssay (Tox21)
Records with an inconclusive call do not appear. A call without a number means that no potency is given here. Activity calls are given as the source filed them. Unless noted, the call rests on the fitted dose curve; in most records, active means well fitted curve in the direction sought with a large enough effect in the repeat runs; inconclusive means weak or mixed curves; inactive means no such curve, though single readings can be large; an effect the other way counts as inactive or inconclusive.

Tests used:
[1] = qHTS assay for small molecules that induce genotoxicity in human embryonic kidney cells expressing luciferase-tagged ATAD5 (AID 651632); details: HEK293T ATAD5-luciferase induction, 16 h; series mostly up to 83.3 µM; further: nearly all actives have a fitted effect of over 15% in size
Method in brief: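 DMSO vehicle served as the control. HEK293T reporter cells, 16 hr at 37C, then 30 min Amplite at room temperature; ATAD5 induction is measured as luciferase activity.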

[2] = qHTS assay for small molecule disruptors of the mitochondrial membrane potential - cell viability (AID 720634; calls by dose curve; further: nearly all actives have a fitted effect of over 20% in size; further: potency means the concentration at half of the fitted maximal effect); details: HepG2 viability, ATP luminescence (CellTiter-Glo), 1 h; series mostly up to 83.2 µM
Method in brief: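 Viability of HepG2 cells is scored from ATP content by luminescence; cells are exposed to compound for 1 hr at 37 C and 5% CO2, then dosed with m-MPI dye before the CellTiter-Glo reagent.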

[3] = qHTS assay to test for compound auto fluorescence at 590 nm (red) in HepG2 cells (AID 720674); details: HepG2 autofluorescence, red 540/590 nm, 1 h; series mostly up to 46 µM
Method in brief: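 Red autofluorescence (Ex/Em 540/590 nm, Rose Bengal sodium equivalents) was measured in HepG2 cells, 2,000 per well in MEM plus 10% FBS, plated overnight at 37 C. Readings were taken 1 hr after adding 23 nL compound or DMSO, at 37 C and 5% CO2.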

[4] = qHTS assay to test for compound auto fluorescence at 535 nm (green) in HepG2 cells (AID 720675); details: green autofluorescence 485/535 nm, 1 h; series mostly up to 46 µM
[5] = qHTS assay to test for compound auto fluorescence at 460 nm (blue) in HEK293 cells (AID 720678); details: blue autofluorescence 405/460 nm; series mostly up to 46 µM
Method in brief: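 After cell attachment (4-5 hr, 37C), compounds were pinned onto HEK293 monolayers in 10% dialyzed FBS medium. The blue channel (405/460 nm) was read following overnight culture. Equivalency was calculated against triamterene.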

[6] = qHTS assay to test for compound auto fluorescence at 590 nm (red) in HEK293 cells (AID 720679); details: red autofluorescence 540/590 nm; series mostly up to 46 µM
Method in brief: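 Plates of HEK293 cells (10% dialyzed FBS) are treated with 23 nL compound or DMSO vehicle after a 4-5 hr attachment period, incubated overnight at 37C, and read for red fluorescence at 540/590nm.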

[7] = qHTS assay for small molecule agonists of the p53 signaling pathway - cell viability (AID 651633; calls by dose curve; further: nearly all actives have a fitted effect of over 30% in size; further: potency means the concentration at half of the fitted maximal effect); details: p53RE-bla HCT-116 viability, ATP luminescence, 16 h; series mostly up to 83.3 µM
Method in brief: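 Viability counter-read: CellTiter-Glo luminescence (30 min, room temperature) in the same p53RE-bla plates. These plates had been exposed to compounds for 16 h at 37 C.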

[8] = qHTS assay for small molecules that induce genotoxicity in human embryonic kidney cells expressing luciferase-tagged ATAD5 - cell viability (AID 651634; calls by dose curve; further: nearly all actives have a fitted effect of over 25% in size; further: potency means the concentration at half of the fitted maximal effect); details: HEK293T ATAD5-luc cells viability, CellTiter-Fluor, 15.5 h; series mostly up to 83.3 µM
Method in brief: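 Here HEK293T cells with the ATAD5 luciferase reporter are incubated with test compounds for 15.5 hr, and cytotoxicity is then gauged by measuring protease activity in live cells using fluorescence.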

[9] = qHTS assay for small molecule disruptors of the mitochondrial membrane potential (AID 720635); details: HepG2 mitochondrial membrane potential, Mito-MPS dye ratio; series mostly up to 83.2 µM; further: potency means the concentration at half of the fitted maximal effect
Method in brief: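 Mitochondrial membrane potential tracked with Mito-MPS dye, red aggregates (ex 540/em 590 nm) against green monomers (ex 490/em 535 nm). Compound treatment 1 hr at 37C, dye 30 min in HepG2.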

Row | SMILES | Potency [1] | Potency [2] | Potency [3] | Potency [4] | Potency [5] | Potency [6] | Potency [7] | Potency [8] | Potency [9]
1 | CC(C)(C)c1ccc(CN2CCN(C(c3ccccc3)c3ccc(Cl)cc3)CC2)cc1 (stereo unspecified) | inactive | inactive | inactive | inactive | inactive | inactive |  |  | 
2 | Nc1nc2[nH]cc(CCc3ccc(C(=O)N[C@@H](CCC(=O)O)C(=O)O)cc3)c2c(=O)[nH]1 |  | inactive | inactive | inactive | inactive | inactive | inactive | inactive | inactive
3 | CN1CCN(C2=Nc3ccccc3Cc3ccccc32)CC1 | inactive | inactive | inactive |  | inactive | inactive |  | inactive | 
4 | CC(C)NCC(O)COc1ccccc1-n1cccc1 (stereo unspecified) | inactive | inactive | inactive | inactive | inactive | inactive |  | inactive | 
5 | CCC(=O)NS(=O)(=O)c1ccc(-c2c(-c3ccccc3)noc2C)cc1 | inactive | inactive | inactive | inactive | inactive | inactive |  | inactive | 
6 | O=C1NCCN1c1ncc([N+](=O)[O-])s1 | inactive | inactive | inactive | inactive | inactive | inactive |  | inactive | 
7 | CCCCC[C@H](O)/C=C/[C@H]1[C@H](O)CC(=O)[C@@H]1CCCCCCC(=O)O | inactive | inactive | inactive | inactive | inactive | inactive |  | inactive | 
8 | CN1CCN(CCCN2c3ccccc3Sc3ccccc32)CC1 | inactive | inactive | inactive | inactive | inactive | inactive |  | inactive | 
9 | CCCCC(O)c1ccccc1 (stereo unspecified) |  | inactive | inactive | inactive | inactive | inactive | 26.6 µM (active) | inactive | inactive
10 | CCC(=O)NCCC1CCc2ccc3c(c21)CCO3 (stereo unspecified) | inactive | inactive | inactive | inactive | inactive | inactive |  | inactive | 
11 | COc1ccc(C2(C#N)CCC(C(=O)O)CC2)cc1OC1CCCC1 (stereo unspecified) | inactive | inactive | inactive |  | inactive | inactive |  | inactive | 
12 | CC(C)(C)NC(=O)[C@H]1CC[C@H]2[C@@H]3CC=C4C=C(C(=O)O)CC[C@]4(C)[C@H]3CC[C@]12C | inactive | inactive | inactive | inactive | inactive | inactive |  | inactive | 
13 | CO[C@H]1C[C@H](O[C@H]2[C@H](C)O[C@@H](O[C@@H]3/C(C)=C/C[C@@H]4C[C@@H](C[C@]5(C=C[C@H](C)[C@@H](C6CCCCC6)O5)O4)OC(=O)[C@@H]4C=C(C)[C@@H](O)[C@H]5OC/C(=C\C=C\[C@@H]3C)[C@]54O)C[C@@H]2OC)O[C@@H](C)[C@@H]1O | inactive |  | inactive | inactive | inactive | inactive |  | 13.3 µM (active) | 11.9 µM (active)
14 | O=S(=O)(O)c1cc(O)c2c(N=Nc3ccc(Nc4ccccc4)c4c(S(=O)(=O)O)cccc34)cc(S(=O)(=O)O)cc2c1 | inactive | inactive | inactive | inactive | inactive | inactive |  |  | 
15 | COc1c(O[C@@H]2O[C@H](CO)[C@@H](O)[C@H](O)[C@H]2O)cc2c(c1OC)-c1ccc(SC)c(=O)cc1[C@@H](NC(C)=O)CC2 | inactive | inactive | inactive | inactive | inactive | inactive |  | inactive | 
16 | COC(=O)C1=C(C#N)NC(C)=C(C(=O)OC(C)C)C1c1cccc([N+](=O)[O-])c1 (stereo unspecified) | inactive | 11.9 µM (active) | inactive | inactive | inactive | inactive |  |  | 19.7 µM (active)
17 | Clc1ccc(COC(Cn2ccnc2)c2ccc(Cl)cc2Cl)c(Cl)c1 (stereo unspecified) | inactive | inactive | inactive |  | inactive | inactive |  | inactive | 
18 | CCN(CC)CCC(=O)N1c2ccccc2Sc2ccc(Cl)cc21 | inactive | inactive | inactive | inactive | inactive | inactive |  | inactive | 
19 | C[C@H](N)C(=O)N[C@@H](C)P(=O)(O)O | inactive | inactive | inactive | inactive | inactive | inactive |  | inactive | 
20 | CCC(=O)c1ccc2c(c1)N(CCCN1CCN(CCO)CC1)c1ccccc1S2 | inactive | inactive | inactive | inactive | inactive | inactive |  | 26.6 µM (active) | 

Row | SMILES | Potency [1] | Potency [2] | Potency [3] | Potency [4] | Potency [5] | Potency [6] | Potency [7] | Potency [8] | Potency [9]
21 | CC[C@@]1(O)C[C@H](O[C@H]2C[C@H](N(C)C)[C@H](O[C@H]3C[C@H](O)[C@H](O[C@H]4CCC(=O)[C@H](C)O4)[C@H](C)O3)[C@H](C)O2)c2c(cc3c(c2O)C(=O)c2c(O)cccc2C3=O)[C@H]1C(=O)OC |  | inactive | inactive | inactive | inactive | inactive | inactive | 15 µM (active) | 1.68 µM (active)
22 | COc1ccccc1N1CCN(CCCC(=O)c2ccc(F)cc2)CC1 | inactive | inactive | inactive | inactive | inactive | inactive |  | inactive | 
23 | Nc1nc(=O)n([C@@H]2CS[C@H](CO)O2)cc1F |  | inactive | inactive | inactive | inactive | inactive | inactive | inactive | inactive
24 | O=C(Nc1ccc(Br)cc1)c1cc(Br)c(Br)s1 | inactive | 3.35 µM (active) | inactive | inactive | inactive | inactive |  |  | 0.668 µM (active)
25 | NC(=O)OC[C@@H]1[C@H](NC(=O)/C(=N\OCC(=O)O)c2csc(N)n2)C(=O)N1S(=O)(=O)O |  | inactive | inactive | inactive | inactive | inactive | inactive | inactive | inactive
26 | CC(C)N=c1cc2n(-c3ccc(Cl)cc3)c3ccccc3nc-2cc1Nc1ccc(Cl)cc1 | inactive | inactive | inactive | inactive | inactive | inactive |  | inactive | 
27 | [O]=[Bi][O][Bi]=[O] |  | inactive | inactive | inactive | inactive | inactive | inactive | inactive | inactive
28 | CCCCC(=O)N(Cc1ccc(-c2ccccc2-c2nn[nH]n2)cc1)[C@@H](C(=O)O)C(C)C |  |  | inactive | inactive | inactive | inactive | inactive | inactive | 
29 | COC(=O)C1=C(C)NC(C)=C(C(=O)O[C@H]2CCN(Cc3ccccc3)C2)[C@H]1c1cccc([N+](=O)[O-])c1 |  | inactive | inactive | inactive | inactive | inactive | inactive |  | 
30 | CC1(C)S[C@@H]2[C@H](NC(=O)C3(N)CCCCC3)C(=O)N2[C@H]1C(=O)O |  | inactive | inactive | inactive | inactive | inactive |  | inactive | 
31 | CC1(C)C(\C=C/C=C\C=C/C=C2/N(CCCCS(=O)(=O)O)c3ccc4ccccc4c3C2(C)C)=[N+](CCCCS(=O)(=O)[O-])c2ccc3ccccc3c21 |  | inactive | inactive | inactive | inactive | inactive | inactive |  | 
32 | C[C@H]1[C@@H](OC(=O)CCC(=O)O)O[C@@H]2OC3(C)CC[C@H]4[C@H](C)CC[C@@H]1[C@@]24OO3 |  | inactive | inactive | inactive | inactive | inactive | inactive | 2.37 µM (active) | 
33 | COc1ccc(C[C@H](C)NC[C@@H](O)c2ccc(O)c(NC=O)c2)cc1 |  | inactive | inactive | inactive | inactive | inactive |  |  | 
34 | CNC(C)[C@@H]1CC[C@@H](N)[C@@H](O[C@H]2[C@H](O)[C@@H](O[C@H]3OC[C@](C)(O)[C@H](NC)[C@H]3O)[C@H](N)C[C@@H]2N)O1 (stereo partly specified) |  |  | inactive | inactive | inactive | inactive |  |  | 
35 | c1ccc2c(c1)Sc1ccccc1N2CCN1CCCC1 |  | inactive | inactive | inactive | inactive | inactive | inactive | inactive | 
36 | C[C@@H]1C[C@H]2C3C[C@H](F)C4=CC(=O)C=CC4(C)[C@@]3(F)[C@@H](O)CC2(C)[C@@]1(O)C(=O)COC(=O)C(C)(C)C (stereo partly specified) |  | inactive | inactive | inactive | inactive | inactive | inactive | inactive | 
37 | O=C(O)CN(CC(=O)O)CC1=CC2C(=CC1=O)Oc1cc(O)c(CN(CC(=O)O)CC(=O)O)cc1C21OC(=O)c2ccccc21 (stereo unspecified) |  | inactive |  |  | inactive |  | inactive |  | 
38 | CC[C@]1(O)CC2CN(CCc3c([nH]c4ccccc34)[C@@](C(=O)OC)(c3cc4c(cc3OC)N(C)[C@H]3[C@@](O)(C(N)=O)[C@H](O)[C@]5(CC)C=CCN6CC[C@]43[C@@H]65)C2)C1 (stereo partly specified) |  | inactive | inactive | inactive | inactive | inactive |  | 0.531 µM (active) | 10.6 µM (active)
39 | N#CC(c1ccc(Cl)cc1)c1c(Cl)cc(-n2ncc(=O)[nH]c2=O)cc1Cl (stereo unspecified) |  | inactive | inactive | inactive | inactive | inactive | 23.7 µM (active) |  | 8.41 µM (active)
